Assay results taken from PubChem BioAssay (NCI).
About 83,000 compounds went through this panel and 20% of them were active in at least one assay; those are over-represented in the sample as a whole.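 Assay: single dose, 48 h. Readout: percent growth (0 = no net growth; negative = cell death). Active: <10.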 Active and inactive are the calls of the source.

Test system: NCI-H460 lung
Assay: NCI-60 one-dose screen, 48 h (100 = growth as untreated, 0 = no growth, -100 = all killed)
Details: 10 µM

SMILES | growth
COc1cc2c3c(n(CCCNCCO)c(=O)c2cc1OC)-c1nc2c(cc1C3=O)OCO2 | -43.9% (active)
COc1ccc2[nH]cc(/C=N/Nc3ccc(Br)cn3)c2c1 | 16.2% (inactive)
O=C(Cn1cc(CSc2nnc3oc4ccccc4n23)nn1)Nc1cccc(Cl)c1 | 91.1% (inactive)
O=C(NO)c1ccc(Cn2ccc3c(Nc4ccccc4)ncnc32)cc1 | 13.1% (inactive)
COc1ccc(-c2nc(-c3ccccc3)c(-c3ccccc3)n2-c2ccc(S(=O)(=O)Nc3ncccn3)cc2)cc1OC | 95.6% (inactive)
O=C(CSc1ccc(-c2ccc(Cl)cc2)nn1)Nc1ccc(Cl)c(C(F)(F)F)c1 | 98.6% (inactive)
CC1(C)[C@@H](NCO)CC[C@]2(C)[C@H]3C(=O)C=C4[C@@H]5C[C@](C)(CO)CC[C@]5(C)CC[C@@]4(C)[C@]3(C)CC[C@@H]12 | 0.687% (active)
Cn1cc(-c2cc(N)n3nc(-c4c[nH]c5ccc(Br)cc45)cc3n2)c2cccnc21 | -35.7% (active)
Nc1nnc(-c2c[nH]c3ncccc23)c(-c2c[nH]c3ccc(Br)cc23)n1 | 27.2% (inactive)
N#Cc1ccc(-c2nn(-c3ccc(C(=O)O)cc3)cc2CNc2ccc(Cl)cc2)cc1 | 93.1% (inactive)
O=C(c1ccc(O)cc1)C1[C@H](c2ccccc2Br)[C@@H](c2ccccc2)NC12C(=O)Nc1ccc(Cl)cc12 (some centres undefined) | 9.99% (active)
COc1nccnc1NS(=O)(=O)c1ccc(NC2=C(Cl)C(=O)c3nc(C)ccc3C2=O)cc1 | 118% (inactive)
CCOC(=O)C1=C(N)N(c2ccc(Cl)cc2)C2=C(C(=O)CC(C)(C)C2)C1c1ccc(N2CCOCC2)cc1 (centres undefined) | 94% (inactive)
CN(C(=O)c1ccc(C(C)(C)C)cc1)c1sc2c(c1C#N)CCC(=O)C2 | 35.6% (inactive)
Cc1cc(C)nc(SCC(=O)Nc2ccc(S(N)(=O)=O)cc2)n1 | 134% (inactive)
COc1ccc2[nH]c(O)c(N=NC(=O)c3cc(-c4ccc(C)cc4)nc4ccccc34)c2c1 | 95.8% (inactive)
O=C1Nc2ccc(Cl)cc2/C1=C/c1cccc(OCc2ccccn2)c1 | -16.2% (active)
Nc1nc(-c2ccccc2)cs1 | 73.2% (inactive)
COc1ccc2c3nc4cc(C)c(C)cc4nc3n(CCN(C)C)c2c1 | -50.6% (active)

SMILES | growth
O=C(c1ccc(Cl)cc1)C1[C@H](c2ccc(Br)cc2)[C@@H](c2ccccc2)NC12C(=O)Nc1ccc(Cl)cc12 (some centres undefined) | -63% (active)
CC(=O)Nc1ccc(-c2cn(-c3cccc(C(=O)Nc4ccc(Cl)c(C(F)(F)F)c4)c3)nn2)cn1 | -73.3% (active)
COc1ccc2nc(Cl)c(-c3cc(-c4ccccc4)nc(N)n3)cc2c1 | 3.53% (active)
CN1CCN(c2ccc(Nc3nc(NCCCNC(=O)C4CCCCC4)c4sccc4n3)cc2)CC1 | 52.9% (inactive)
COc1ccc(NC(=O)CSc2nnc(-c3ccc4nc(-c5ccc(Cl)cc5)[nH]c4c3)o2)cc1 | 10.7% (inactive)
CCCCCc1ccc(S(=O)(=O)Nc2cc(-c3csc(N(C)C(C)=O)n3)ccc2N2CCN(C)CC2)cc1 | 23.6% (inactive)
COc1ccc(NC(=O)Nc2ccc(OCC(=O)N=Nc3c(O)[nH]c4ccc([N+](=O)[O-])cc34)cc2)cc1 | 74% (inactive)
O=S(=O)(Nc1ncccn1)c1ccc(-n2c(-c3ccccc3)nc(-c3ccccc3)c2-c2ccccc2)cc1 | 88.1% (inactive)
O=c1oc2ccc(-c3ccc(F)cc3F)cc2c(=O)n1-c1ccc(Cl)c(C(F)(F)F)c1 | 8.48% (active)
CN1CCN(Cc2ccc(C(=O)Nc3cccc(Nc4ccc5c(O)cccc5n4)c3)cc2C(F)(F)F)CC1 | -18.5% (active)
O=C(c1ccc(-n2c(=O)[nH]c3ccccc3c2=O)cc1)N1CCOCC1 | 109% (inactive)
Cc1ccc(C(=O)Nc2ccc(-n3c(C)nc4c(cnn4-c4ccccc4)c3=O)cc2)cc1 | 75.4% (inactive)
O=C(Nc1ccccc1)Nc1nc2ccccc2s1 | 95.3% (inactive)
COc1cc2c(c(OC)c1OC)C(=O)CC(c1cccc(NC(=O)c3cccc(N)c3)c1)O2 (centres undefined) | 79.2% (inactive)
CCN1CCN(Cc2ccc(C(=O)Nc3cccc(-c4cn(-c5ccc6oc(=O)ccc6c5)nn4)c3)cc2C(F)(F)F)CC1 | -100% (active)
CCOC(=O)C1NN(c2ccc(S(N)(=O)=O)cc2)c2nc3nc(-c4cccs4)cc(-c4cccs4)c3c(=O)n21 (centres undefined) | 77.6% (inactive)
O=c1c2ccccc2nc(COc2ccccc2)n1/N=C/c1ccc(N2CCCC2)cc1 | 105% (inactive)
COc1ccc(-c2ccc(/C=N/NC(=O)c3[nH]c4ccc(Br)cc4c3-c3ccccc3)s2)cc1 | 27.7% (inactive)

Test system: HOP-92 NSCLC
Assay: as above
Details: 10 µM

SMILES | growth
COc1cc2c3c(n(CCCNCCO)c(=O)c2cc1OC)-c1nc2c(cc1C3=O)OCO2 | 7.23% (active)
COc1ccc2[nH]cc(/C=N/Nc3ccc(Br)cn3)c2c1 | -24.5% (active)
O=C(Cn1cc(CSc2nnc3oc4ccccc4n23)nn1)Nc1cccc(Cl)c1 | 52.1% (inactive)
O=C(NO)c1ccc(Cn2ccc3c(Nc4ccccc4)ncnc32)cc1 | -16.3% (active)
COc1ccc(-c2nc(-c3ccccc3)c(-c3ccccc3)n2-c2ccc(S(=O)(=O)Nc3ncccn3)cc2)cc1OC | 56.6% (inactive)
O=C(CSc1ccc(-c2ccc(Cl)cc2)nn1)Nc1ccc(Cl)c(C(F)(F)F)c1 | 75.8% (inactive)
CC1(C)[C@@H](NCO)CC[C@]2(C)[C@H]3C(=O)C=C4[C@@H]5C[C@](C)(CO)CC[C@]5(C)CC[C@@]4(C)[C@]3(C)CC[C@@H]12 | 52% (inactive)
Cn1cc(-c2cc(N)n3nc(-c4c[nH]c5ccc(Br)cc45)cc3n2)c2cccnc21 | -67.7% (active)
Nc1nnc(-c2c[nH]c3ncccc23)c(-c2c[nH]c3ccc(Br)cc23)n1 | 54.8% (inactive)
N#Cc1ccc(-c2nn(-c3ccc(C(=O)O)cc3)cc2CNc2ccc(Cl)cc2)cc1 | 133% (inactive)
O=C(c1ccc(O)cc1)C1[C@H](c2ccccc2Br)[C@@H](c2ccccc2)NC12C(=O)Nc1ccc(Cl)cc12 (some centres undefined) | -1.49% (active)
COc1nccnc1NS(=O)(=O)c1ccc(NC2=C(Cl)C(=O)c3nc(C)ccc3C2=O)cc1 | 116% (inactive)
CCOC(=O)C1=C(N)N(c2ccc(Cl)cc2)C2=C(C(=O)CC(C)(C)C2)C1c1ccc(N2CCOCC2)cc1 (centres undefined) | 92.9% (inactive)
CN(C(=O)c1ccc(C(C)(C)C)cc1)c1sc2c(c1C#N)CCC(=O)C2 | 21.9% (inactive)
Cc1cc(C)nc(SCC(=O)Nc2ccc(S(N)(=O)=O)cc2)n1 | 101% (inactive)
COc1ccc2[nH]c(O)c(N=NC(=O)c3cc(-c4ccc(C)cc4)nc4ccccc34)c2c1 | 97.8% (inactive)
O=C1Nc2ccc(Cl)cc2/C1=C/c1cccc(OCc2ccccn2)c1 | -6.11% (active)
Nc1nc(-c2ccccc2)cs1 | 60.9% (inactive)
COc1ccc2c3nc4cc(C)c(C)cc4nc3n(CCN(C)C)c2c1 | 27.1% (inactive)

SMILES | growth
O=C(c1ccc(Cl)cc1)C1[C@H](c2ccc(Br)cc2)[C@@H](c2ccccc2)NC12C(=O)Nc1ccc(Cl)cc12 (some centres undefined) | -69.2% (active)
CC(=O)Nc1ccc(-c2cn(-c3cccc(C(=O)Nc4ccc(Cl)c(C(F)(F)F)c4)c3)nn2)cn1 | -30.8% (active)
COc1ccc2nc(Cl)c(-c3cc(-c4ccccc4)nc(N)n3)cc2c1 | 48.5% (inactive)
CN1CCN(c2ccc(Nc3nc(NCCCNC(=O)C4CCCCC4)c4sccc4n3)cc2)CC1 | 25.4% (inactive)
COc1ccc(NC(=O)CSc2nnc(-c3ccc4nc(-c5ccc(Cl)cc5)[nH]c4c3)o2)cc1 | 102% (inactive)
CCCCCc1ccc(S(=O)(=O)Nc2cc(-c3csc(N(C)C(C)=O)n3)ccc2N2CCN(C)CC2)cc1 | -12.9% (active)
COc1ccc(NC(=O)Nc2ccc(OCC(=O)N=Nc3c(O)[nH]c4ccc([N+](=O)[O-])cc34)cc2)cc1 | 53.5% (inactive)
O=S(=O)(Nc1ncccn1)c1ccc(-n2c(-c3ccccc3)nc(-c3ccccc3)c2-c2ccccc2)cc1 | 109% (inactive)
O=c1oc2ccc(-c3ccc(F)cc3F)cc2c(=O)n1-c1ccc(Cl)c(C(F)(F)F)c1 | -19.4% (active)
CN1CCN(Cc2ccc(C(=O)Nc3cccc(Nc4ccc5c(O)cccc5n4)c3)cc2C(F)(F)F)CC1 | -37.3% (active)
O=C(c1ccc(-n2c(=O)[nH]c3ccccc3c2=O)cc1)N1CCOCC1 | 99.8% (inactive)
Cc1ccc(C(=O)Nc2ccc(-n3c(C)nc4c(cnn4-c4ccccc4)c3=O)cc2)cc1 | 93.3% (inactive)
O=C(Nc1ccccc1)Nc1nc2ccccc2s1 | 77.8% (inactive)
COc1cc2c(c(OC)c1OC)C(=O)CC(c1cccc(NC(=O)c3cccc(N)c3)c1)O2 (centres undefined) | 74% (inactive)
CCN1CCN(Cc2ccc(C(=O)Nc3cccc(-c4cn(-c5ccc6oc(=O)ccc6c5)nn4)c3)cc2C(F)(F)F)CC1 | -18% (active)
CCOC(=O)C1NN(c2ccc(S(N)(=O)=O)cc2)c2nc3nc(-c4cccs4)cc(-c4cccs4)c3c(=O)n21 (centres undefined) | 61.5% (inactive)
O=c1c2ccccc2nc(COc2ccccc2)n1/N=C/c1ccc(N2CCCC2)cc1 | 75.5% (inactive)
COc1ccc(-c2ccc(/C=N/NC(=O)c3[nH]c4ccc(Br)cc4c3-c3ccccc3)s2)cc1 | 120% (inactive)
